In PubChem BioAssay AID540308 (The Scripps Research Institute Molecular Screening Center, 2011):
The whole screen tested about 360,000 compounds, of which about 3,500 (0.97%) were called active.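 Rule for the calls: active = activation above a per-plate cutoff, the mean activation of sample wells on that plate plus 3 SD (cut at about 8% in these data); inactive = the rest.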 Shown is part of a subset that was picked to be rich in actives.

These compounds were tested against Melanocortin receptor 4 (Homo sapiens) (UniProt P32245) (assay: activators of MC4R beta-arrestin recruitment – cell-based, luminescence, agonist arm of biased-ligand search, primary screen (AID 540308)). Conditions: U2OS MC4R beta-arrestin complementation, at 8.9 µM, hits give high values, percent of melanotan II response, DMSO zero.
Melanocortin receptor 4 (Homo sapiens), sequence (P32245 whole entry, looked up): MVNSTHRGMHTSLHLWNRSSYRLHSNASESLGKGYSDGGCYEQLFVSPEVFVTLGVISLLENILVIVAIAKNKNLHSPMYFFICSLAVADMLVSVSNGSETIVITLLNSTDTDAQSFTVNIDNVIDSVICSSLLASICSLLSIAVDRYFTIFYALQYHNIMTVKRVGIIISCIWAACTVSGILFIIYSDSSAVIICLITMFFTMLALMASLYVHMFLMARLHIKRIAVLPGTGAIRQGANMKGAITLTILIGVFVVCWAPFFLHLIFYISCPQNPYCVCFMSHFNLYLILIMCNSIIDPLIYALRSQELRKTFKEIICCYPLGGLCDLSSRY

activation, inactive:
CCOC(=O)c1c(NC(=S)SC)sc(C(=O)N2CCc3ccccc3C2)c1C -0.37%
N#CC(=C1CCCC1)c1nc(-c2ccc(Cl)cc2)cs1 -1.29%
CCCCCC(=O)N1C[C@H](O)[C@@H](n2cc(COC(=O)c3ccccc3)nn2)C[C@@H]1c1ccc(C)cc1 0.09%
CCc1nc2c(OCc3ccc(Cl)cc3Cl)cccn2c1N(C)C(=O)C(C)C -0.09%
COc1cc(NC(=O)c2ccc3c(c2)OCO3)ccc1NC(=O)c1cccs1 -0.83%
Cc1ccc(F)c(S(=O)(=O)NC(=O)C2(C)CCN2C(=O)CCc2cccs2)c1 (stereo not given) 0.83%
C=CCN(CC=C)S(=O)(=O)c1ccc(C(=O)Nc2nc3c(s2)CCc2ccccc2-3)cc1 1.77%
CC(=O)Nc1cccc(-c2cc(NC(C)=O)c3ncc(-c4ccccc4)n3c2)c1 6.05%
O=C(c1ccccc1Oc1ccccc1)N1CCN(c2ccc(F)cc2)CC1 -0.88%
O=C(c1cn(-c2ccccc2)nc1-c1cccnc1)N1CCN(S(=O)(=O)c2ccccc2F)CC1 -2.08%
Cc1ccc(-n2nc3cc(C)c(NC(=O)c4cccnc4)cc3n2)cc1 2.16%
CC(=O)Nc1cnc(-c2ccc(O)cc2C)cn1 -2.1%
CCOc1cc(/C=N/NC(=O)OC)ccc1OCCSc1ccc(Cl)cc1 4.19%
CC1(C(=O)NCc2ccc3c(c2)OCO3)CCN1CCc1ccccc1 (stereo not given) 1.41%
CC1(C(=O)NCc2ccc3c(c2)OCO3)CCN1C(=O)Cc1cccs1 (stereo not given) 0.72%
O=C(/C=C/c1ccccc1)Nc1nnc(SCC(=O)c2ccc3ccccc3c2)s1 -0.51%
CC(O)(c1cccc(F)c1)c1nc(-c2ccc3c(c2)OCO3)cs1 (stereo not given) 3.56%
O=C(O)c1cscn1 -0.73%
CC1(C(=O)NS(=O)(=O)c2cccc(F)c2)CCN1C(=O)c1cccc2ccccc12 (stereo not given) -0.68%
COC(=O)c1sccc1NN1C(=O)c2ccccc2C1=O 1.29%
COc1cc(C(O)c2nc(-c3cccc(C(=O)O)c3)cs2)ccc1F (stereo not given) -1.9%
Cn1cc(S(=O)(=O)NC(c2ccccc2)c2ccccc2)c(=O)n(C)c1=O -0.18%
C[C@H]([C@@H](O)[C@@H](O)[C@@H](C)C(C)(C)C)[C@H]1CC[C@H]2C3CC[C@H]4C[C@H](OS(=O)(=O)O)[C@@H](OS(=O)(=O)O)C[C@]4(C)[C@H]3CC[C@]12C (stereo not given in full) 0.15%
Cc1ccc(Cn2c(C)c(C(=O)NCc3ccccc3C(F)(F)F)sc2=O)cc1 0.28%
COc1ccc(-c2ccc(C(=O)NC(C)C)c3occc23)c(C)c1 1.66%
Cc1cc2nc(SCCN3CCOCC3)[nH]c2cc1C 3.6%
O=C(COc1ccc(/C=N/NC(=O)c2ccc(O)cc2)cc1)Nc1ccc([N+](=O)[O-])cc1 2.23%
NC(c1csc(NC(=O)Nc2ccccc2Oc2ccccc2)n1)c1ccccc1Cl (stereo not given) 5.13%
COc1cccc(C(NC(C)=O)c2nc(-c3ccccc3OC)cs2)c1 (stereo not given) -0.26%
Cc1noc(C)c1C(=O)N1CCC1(C)C(=O)NS(=O)(=O)c1ccc(C#N)cc1 (stereo not given) -1.23%
CCOC(=O)N1CCN(c2c(NCCN3CCN(c4ccccc4F)CC3)c(=O)c2=O)CC1 -0.12%
CCCC(=O)N1CCC1(C)C(=O)NCc1ccc(C(C)C)cc1 (stereo not given) 1.64%
CN(C(=O)CCN1C(=O)/C(=C/c2ccccc2F)SC1=S)C1CCS(=O)(=O)C1 (stereo not given) -1.67%
Cn1c(=O)c2cc(NC(=O)NCCc3cccs3)ccc2n1Cc1cccc(C(F)(F)F)c1 -0.26%
COc1ccc(CC(N)c2csc(NC(=O)Cc3ccccc3)n2)cc1 (stereo not given) -0.85%
Cc1oc2cc(Br)c(O)c(Br)c2c1C(=O)c1ccccc1 -0.65%
COc1ccc(Sc2ccc(NC(=O)c3cccc(Cl)c3)cc2C#N)cc1 -0.48%
COc1cccc(C(O)c2nc(-c3ccc(C)c(C)c3)cs2)c1 (stereo not given) 1.59%
CSc1ncccc1C(=O)Nc1nc2ccc(F)cc2s1 -1.02%
COc1cccc(-c2ccc3c(c2)N(Cc2ccccc2OC)C(=O)C(C)S3)c1 (stereo not given) 0.04%
CC1(C(=O)NS(=O)(=O)Cc2cccc(Cl)c2)CCN1C(=O)Cc1ccc(Cl)cc1Cl (stereo not given) 1.12%
CCCOc1ccc(F)cc1-c1cc(C(=O)Nc2ccc(F)cc2)[nH]n1 0.53%
COc1ccccc1C(=O)OCC(=O)NCCNC(=O)COC(=O)c1ccccc1OC -1.16%
CCOc1ccc2c(c1)cc(CN(C(=O)CC)C1CCCCC1)c1nnnn12 0.48%
COc1cc(/C=C(/NC(=O)c2ccccc2)C(=O)Nc2cccc(O)c2)c([N+](=O)[O-])cc1OC 0.1%
O=C(CC(=O)N/N=C\c1cccc(Cl)c1Cl)NCc1ccccc1 -2.24%
CCCc1cc(C(=O)Nc2ccc(Cl)cn2)cs1 3.75%

activation, active:
COC(=O)c1sccc1NC(=O)CCC1CCCC1 10.9%
Cc1ccc(Nc2nnc(SCc3ccccc3)s2)cc1 16.6%
CC(=O)Nc1ccc(-c2csc(NC(=O)Nc3ccccc3)n2)cc1 11%
CCOC(=O)c1c(-c2ccc(C)cc2C)csc1NC(=O)CSc1nnnn1C 14.8%
COc1ccc(Cc2nnc(NC(=O)c3ccc(OC)cc3OC)s2)cc1 16.6%
COc1cc(/C=N/NC(=O)Nc2ccccc2)ccc1OCCOc1ccccc1C 21.2%
S=C(NCCCc1cnc[nH]1)NCCCN(Cc1ccc(Cl)c(Cl)c1)c1ccc(Br)cn1 17.5%
COc1ccc(-n2nnnc2-c2nc3ccccc3s2)cc1 9.47%
COc1cccc(NC(=S)NC(=O)c2c(Cl)c(C)nn2C)c1 16.6%
COc1cc(C(=O)OC(C)C(=O)NCC2CCCCC2)cc(NC(=O)c2ccco2)c1OC (stereo not given) 13.3%
CN(C)C(=O)c1cccc(-c2cnc3c(NC=O)cc(-c4ccc(F)cc4)cn23)c1 11.3%
COc1ccc(Nc2ncnc3sc(-c4ccccc4)cc23)c(OC)c1 10.6%
Cc1coc2c(O)cc3c(c12)OC1(N2CCCCC2)C(=O)NCCCC31 (stereo not given) 8.45%
